Compound activity: PubChem, National Center for Advancing Translational Sciences (NCATS)
Pf growth 48h – inhibits P. falciparum growth in the first generation, 48 h; P. falciparum luciferase growth in erythrocytes, 48 h; Potency, µM (highest dose often 28.7 µM), actives largely listed as inhibitors; hit rate 5.9% among 310,000; AID 504832
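In quantitative HTS format, infected erythrocytes bearing luciferase-reporter parasites were treated for a single generation at 37 C. Luminescence after adding detection reagent served as the growth measure.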
HCMV antiviral – human cytomegalovirus inhibition | HFF cells, HCMV-luciferase reporter, 72 h; active compounds read low | activity change, negative = inhibition, % at 57.5 µM | hit rate 4.5% among 410,000; in the data active = activity change below about -60%; inconclusive = no clear call, values can overlap the other calls; inactive = above about -39%
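Two compound doses tested in HFFs infected with HCMV-luciferase, MOI 1 PFU/cell, 72 h at 37C. Lysate luminescence read with OneGlo; data normalized against buffer-only and 10uM Salinomycin inhibitor controls.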
Pf growth 96h – inhibits malaria parasite growth, 96 h; P. falciparum luciferase reporter growth, 96 h; Potency, µM (top dose mostly 28.7 µM), hits mostly inhibitors; hit rate 6.9% among 320,000
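Plates of compound plus infected erythrocytes (2% hematocrit, 0.05% parasitemia final) incubate 96 hours, 37 C, 5% CO2. Detection reagent added; reduced luminescence from the parasites' luciferase reporter flags inhibition.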
HCV inh – blocks hepatitis C virus | Huh7.5.1 HCVcc-Cre infection, luciferase reporter, 44 h | Potency, µM (doses to about 41.8 µM), most hits filed as inhibitors | hit rate 3.4% among 340,000 | AID 651820
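A cell-based infection assay in which seeded cells (1,000 per well) receive test compound after 4 h, are inoculated with HCVcc-Cre at approximately 0.5 moi, and are incubated 44 h before luminescence detection.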
Hits are given with their value; 0 = inactive; ? = inconclusive; - = not tested or not shown. Hits are enriched below; roughly 13% of the tested compounds scored in any of these assays. Unless noted, calls come from the whole dose curve; as a rule, active = well fitted inhibition curve with a large enough effect; inconclusive = small, poorly fitted or top-dose-only effect, or another doubt; inactive = no such curve, though single readings can be large or run the other way.

SMILES	Pf growth 48h	HCMV antiviral	Pf growth 96h	HCV inh
Cc1ccc(N(CC(=O)NC(C)(C)C)C(=O)CNC(=O)c2cccs2)cc1	7.4µM	?	0	0
O=C(c1ccc(S(=O)(=O)N2CCCC2)cc1)N1CCCc2ccccc21	0	0	0	0
O=C(NCc1ccc(Cl)cc1)c1ccc2oc(=O)n(Cc3ccccc3)c2c1	-	0	-	-
CCN(CC)CCn1nc2c3c(cccc3c1=O)-c1ccccc1-2	4.1µM	-99	0	10µM
Cn1c(CNC(=O)Nc2cccc(Cl)c2)nnc1SCc1ccccc1	?	0	13.1µM	0
CC(C)c1cnc2c(c1SCc1cccc(C(F)(F)F)c1)c(=O)n(C)c(=O)n2C	-	0	-	-
Cc1ccc(S(=O)(=O)c2c(N)n(Cc3ccco3)c3nc4ccccc4nc23)cc1C	10µM	-	-	?
O=c1[nH]c(SCc2ccc(Cl)cc2)nc2ccccc12	?	0	13µM	0
Cc1cc(C(=O)CSc2nnc(-c3ccc(Cl)cc3)n2C)c(C)n1CC1CCCO1 (centres undefined)	?	0	0	0
Cc1c(Cl)c([N+](=O)[O-])nn1CCCC(=O)NCCc1ccccc1	0	0	7.4µM	0
CCCCn1c(=O)[nH]c(=O)c2c1nc(-c1ccc3ccccc3c1)n2CC	0	0	?	?
CCOC(=O)[C@]12CCC=C1N(Cc1ccc(Cl)cc1Cl)C(=O)[C@H](CC(=O)NCc1ccc(OC)c(OC)c1)C2	-	-93	-	-
Cc1ccc(C)c(NS(=O)(=O)c2cc3c4c(c2)CC(=O)N4CCC3)c1	10µM	0	0	?
Cn1c(O)c(C(=Nc2ccccc2)SCc2ccccc2Cl)c(=O)n(C)c1=O	0	-64.9	0	0
CC(C(=O)NC1C=CS(=O)(=O)C1)N1C(=O)/C(=C/c2cccc(Cl)c2)SC1=S (centres undefined)	0	-65.0	0	0
CCn1c2c(c(=O)n3ncc(C(=O)Nc4ccc(OC(F)(F)F)cc4)c13)CN(Cc1ccc(OC)cc1)CC2	-	0	-	-
Cc1ccc(NC(=O)C2c3ccccc3-c3ccccc32)cc1	-	0	-	-
CC/C(=C(\c1ccc(O)cc1)c1ccc(OCCN(C)C)cc1)c1ccccc1	-	-67	-	?
Cc1cccc(Cn2c(C)c(CNC3CCCCC3)c(C(=O)O)c2C)c1	-	0	-	-
CCOC(=O)c1ccc(Nc2ncccc2[N+](=O)[O-])cc1	0	0	0.586µM	0
COCCNC(=O)Cn1c(=O)c2cccn2c2ccc(F)cc21	-	0	-	-
COc1cccc(OCC(Cn2c(C)nc3ccccc32)OC(C)=O)c1 (centres undefined)	0	-70	0	?
N#CC1=C2N=C(N)c3c(sc4c3CCCCC4)N2C2=C(C(=O)CCC2)C1c1ccccc1 (centres undefined)	2.9µM	0	4.7µM	?
COc1ccc(CC(=O)Nc2cccc3ccccc23)cc1OC	0	-85	0	?
Cc1ccccc1CC1(CO)CCCN(C(=O)c2cc(Cl)ccc2F)C1 (centres undefined)	0	0	0	0
SMILES	Pf growth 48h	HCMV antiviral	Pf growth 96h	HCV inh
COc1ccc(OC)c(Nc2nn3c(=O)c4ccccc4nc3s2)c1	0	-	0	-
C#CCOc1ccc(-c2nnc(Nc3cccc(C)c3)c3ccccc23)cc1	-	0	-	-
COCCNC(=O)c1cnn(-c2ccc(C)cc2C)c1C1CCN(C(=O)OC(C)(C)C)CC1	-	0	-	-
CCn1cc(CN(C)S(=O)(=O)c2ccc3ccccc3c2)c(C)n1	0	-68.4	0	7.94µM
Cc1cccc(Cc2c(C)nc3nc(SCc4cccc(F)c4)nn3c2C)c1	-	0	-	-
Cc1cccc(-n2c(/C=C/c3ccccn3)nc3ccccc3c2=O)c1	?	-101	?	?
CCOc1c(Br)cc(/C=N\NC(=O)c2ccccc2)cc1OC	5.22µM	-62.5	8.28µM	?
CCn1cnc2c1c(=O)n(CC(=O)N1CCc3ccccc31)c(=O)n2Cc1ccccc1	-	0	?	0
c1ccc(CSc2ncccn2)cc1	0	0	0	0
CC(=O)C1=C(C)NC(SCC(=O)c2ccc(Cl)c(Cl)c2)=C(C#N)C1c1ccco1 (centres undefined)	1.17µM	0	0	?
Cc1ccc2c(c1)N(S(=O)(=O)c1ccc(F)cc1)C(C(C)(C)C)CO2 (centres undefined)	13µM	0	0	0
Cc1ccccc1NC(=O)COc1coc(CN2CCCc3ccccc32)cc1=O	?	0	?	?
On1ccccc1=S	0.83µM	-99	0.59µM	6.3µM
CC(=O)N1CCCc2cc(S(=O)(=O)NCc3ccccc3Cl)ccc21	-	0	-	-
CCc1ccc2c(c1)-c1ccccc1S(=O)(=O)N2CC(=O)N1CCC(C)CC1	-	0	-	-
CNC(=O)c1ccc(NC(=O)c2nsc3ccccc23)cc1	-	0	-	-
O=C(NCCN1CCOCC1)c1cc(-c2cccs2)on1	0	0	9.3µM	0
CCCCC(CC)COC(=O)C(C#N)=C(c1ccccc1)c1ccccc1 (centres undefined)	2.62µM	0	2.62µM	?
C[C@@H]1CNC(=O)c2c(C(=O)N(C)Cc3ccccc3)ncn21	-	0	-	-
CN(C)CCOc1ccc(C(C)(C)c2ccccc2)cc1	0	0	0	0
COc1ccccc1-c1csc2ncnc(Sc3nnnn3C)c12	?	-74	?	-
CNCC[C@@H](Oc1ccc(C(F)(F)F)cc1)c1ccccc1	?	0	?	7.94µM
Fc1ccc(N/N=C/c2cccnc2)c(F)c1	0	0	0	0
Cc1ccc(C)c(S(=O)(=O)c2nnn3c2nc(N2CCCC2)c2sccc23)c1	-	0	-	-
CC(/C=N/N1CCN(Cc2ccccc2)CC1)=C\c1ccccc1	0	-104	?	0
SMILES	Pf growth 48h	HCMV antiviral	Pf growth 96h	HCV inh
COc1cc(CNc2ccc(N3CCCC3)cc2)cc(Cl)c1OC	3.3µM	0	0	0
CCc1ccccc1NC(=O)c1cnn2c(C(F)(F)F)cc(-c3ccc(OC)c(OC)c3)nc12	-	0	-	-
CCCCCn1c(=O)[nH]c2cc(C(=O)N3CCN(c4ccc(F)cc4)CC3)ccc2c1=O	-	-76.0	-	?
CCN(CCO)c1ncnc2c1sc1nc(CC(C)C)c3c(c12)CC(C)(C)OC3	0	0	0	14µM
CC(=O)c1ccc(NS(=O)(=O)c2ccc(C)cc2)cc1	-	0	0	0
CCOC(=O)c1ccc(N2C(=O)c3n[nH]c(-c4ccco4)c3C2c2ccc(OCC)cc2)cc1 (centres undefined)	-	-88	-	-
O=C(NCc1nnc(SCC(=O)N2CCN(c3ccccc3)CC2)o1)c1c(F)cccc1Cl	0	?	10µM	0
COc1ccc(/C=N/NC(=O)c2ccc(-c3ccccc3)cc2)cc1O	0	-60.2	0	?
O=P(OC1CCCCC1)(OC1CCCCC1)C(O)c1c(Cl)cccc1Cl (centres undefined)	10µM	0	5.2µM	0
Cc1nn(-c2ccccc2[N+](=O)[O-])c(=O)c2ccccc12	0	0	0	0
COc1ccc(C)cc1NC(=O)CSc1nc(=O)n(Cc2ccncc2)c2c1CCC2	-	-103	-	-
CC(=O)N1c2ccc(S(=O)(=O)N3CCOCC3)cc2CC1C (centres undefined)	0	0	?	0
CN(C(=O)c1nc(-c2cccc(F)c2)n2c1CCCCC2)c1ccccc1F	-	-62	-	-
Cn1cc([C@@H]2C[C@H]3CN(Cc4cccc(Cl)c4)C(=O)[C@]34CCCN24)c2ccccc21	12µM	0	?	?
